Reference: ChEMBL document CHEMBL1157539, “Thousands of chemical starting points for antimalarial lead identification” (Nature, 2010)

Columns and labels:
Assay type in all cases: functional
[1] = tested on: Plasmodium falciparum; assay: GSK_TCMDC: Inhibition of Plasmodium falciparum 3D7 in whole red blood cells, using parasite LDH activity as an index of growth. Test compounds present at 2uM
[2] = tested on: Plasmodium falciparum; assay: GSK_TCMDC: Inhibition of Plasmodium falciparum Dd2 in whole red blood cells, using parasite LDH activity as an index of growth. Test compounds present at 2uM
[3] = tested on: HepG2; assay: GSK_TCMDC: Percent inhibition of human HepG2 cell line. Test compounds present at 10uM.

| Structure (SMILES) | Inhibition [1] [%] | Inhibition [2] [%] | Inhibition [3] [%] |
| --- | --- | --- | --- |
| CC(C)(C)c1ccc(O)c(CNC2CCCCC2)c1.Cl | 100 | 98 | 5 |
| Cc1ccc(Cn2ncc(N3CC(C)NC(C)C3)c(Cl)c2=O)cc1NC(=O)Nc1ccc(-c2ccccc2)cc1.O=C(O)C(F)(F)F (stereo unspecified) | 100 | 29 | 51 |
| Cl.N#Cc1ccc2c(c1)CN(CCCCNC(=O)c1ccc(-c3ccccc3)cc1)CC2 | 96 | 10 | 0 |
| N=C(N)c1ccc(NC(=O)c2cc(Sc3ccc(O)c(C(=O)Nc4ccc(C(=N)N)cc4)c3)ccc2O)cc1 | 93 | 87 | 11 |
| Cc1cc(C2CCN(CCCCNC(=O)c3ccc(-c4ccc(C(F)(F)F)cc4)cc3)CC2)c(C)cc1OCC(N)=O | 91 | 44 | 34 |
| O=C(Nc1nc2cc(S(=O)(=O)NCCCN3CCOCC3)ccc2n1CCCn1ccnc1)c1ccc(Cl)cc1.O=C(O)C(F)(F)F | 95 | 0 | 0 |
| COc1ccc2nccc([C@@H](O)CN3CCC(NCCOc4ccc(F)cc4Cl)CC3)c2c1.O=C(O)C(=O)O | 99 | 85 | 1 |
| CCN(CC1CCN(CC2(O)CCOCC2)CC1)c1cc(C)nc(Nc2ccc(Cl)cc2)n1 | 100 | 99 | 34 |
| Cl.c1ccc2c(Nc3ccc(Oc4ccc(Nc5c6ccccc6nc6ccccc56)cc4)cc3)c3ccccc3nc2c1 | 100 | 99 | 21 |
| CC(=O)Nc1ccc(-c2nc3ccc(-c4nc5ccc(NC(C)=O)cc5[nH]4)cc3[nH]2)cc1 | 99 | 99 | 0 |
| CCCCN(CCCC)Cc1cc2ccccc2cc1O.Cl | 100 | 98 | 9 |
| CN1CCCc2ccc(NC(=O)c3ccc(-c4cc(C(F)(F)F)nn4C)s3)cc2C1.O=C(O)C(F)(F)F | 88 | 34 | 16 |
| COc1cc2c(c(Cl)c1OC)CCN(C(=O)C(F)(F)F)CC2c1ccccc1 (stereo unspecified) | 100 | 100 | 7 |
| Cc1ccccc1Nc1nc(NCCCO)c2ccccc2n1.Cl | 83 | 50 | 0 |
| CC(C)c1ccc(NC(=O)NC2CCN(CCCCCNC(=O)/C=C/c3ccc(Cl)c(Cl)c3)CC2)cc1 | 100 | 19 | 0 |
| CCOc1ccc(-c2nonc2NC(=O)c2ccccc2OC)cc1OCC | 100 | 99 | 24 |
| COc1ccccc1C1CC(c2ccc(C)cc2)=NN1C(=O)c1ccccc1 (stereo unspecified) | 98 | 45 | 37 |
| N#Cc1ccc(N(CCOc2ccc3c(c2)CCC(=O)N3)Cc2ccccc2C(F)(F)F)cc1C(F)(F)F | 98 | 64 | 19 |
| N#Cc1ccc(CN2CCC(NC(=O)c3ccc(-c4nnc(-c5cccc6ccccc56)o4)cc3)CC2)cc1 | 98 | 14 | 37 |

| Structure (SMILES) | Inhibition [1] [%] | Inhibition [2] [%] | Inhibition [3] [%] |
| --- | --- | --- | --- |
| C[C@@H](N/C(=N\c1ccccc1Cl)Nc1ccc(C#N)cc1O)c1ccc(Br)cc1 | 98 | 70 | 33 |
| Oc1cccc(CNCCCN(Cc2ccccc2)c2ccccc2)c1 | 99 | 97 | 7 |
| CC(C)(C)[C@@H](Nc1ccc(C#N)c2ccccc12)C(=O)NC1(Cc2ccc(O)cc2)CCCC1 | 90 | 74 | 14 |
| O=c1c(Br)ccccc1Br | 94 | 41 | 98 |
| CC(=O)Oc1c(C2CCN(CCCCNC(=O)c3ccc(-c4ccc(C#N)cc4)cc3)CC2)ccc2c1CCCC2 | 88 | 52 | 21 |
| O=C(Nc1cccc(C(F)(F)F)c1)Nc1ccc2nonc2c1 | 98 | 76 | 0 |
| CCOC(=O)c1cc(C(=O)OC)c2ccccn12 | 97 | 2 | 44 |
| CC(C)c1ccc(CN2CCC(NC(=O)c3ccc(-c4cccc(F)c4)s3)CC2)cc1.O=C(O)C(F)(F)F | 83 | 12 | 47 |
| COc1ccc2nc(C)cc(NC3Cc4ccccc4C3)c2c1.Cl | 98 | 13 | 20 |
| O=C(Nc1cccc(C(F)(F)F)c1)Nc1ccc(F)c([N+](=O)[O-])c1 | 100 | 100 | 43 |
| CC(=O)Nc1cc(C(=O)Nc2cccc(-c3csc(-c4nc5ccccc5[nH]4)c3)c2)ccc1C | 94 | 66 | 31 |
| Clc1ccccc1CNc1noc(-c2sccc2Br)n1 | 97 | 93 | 0 |
| Cc1ccc(Cn2nc(N3CCNCC3)ccc2=O)cc1NC(=O)Nc1ccc(-c2ccccc2)cc1.O=C(O)C(F)(F)F | 94 | 20 | 46 |
| Cc1noc(C)c1-c1cccc(CNCc2cccc(-c3ccc(-c4nc5cccc(C)c5[nH]4)s3)c2)c1.O=C(O)C(F)(F)F | 100 | 75 | 22 |
| O=C(Nc1ccc2c(c1)CCN2C1CCN(Cc2ccc(F)cc2Cl)C1)c1ccco1 (stereo unspecified) | 97 | 96 | 4 |
| CC(CN(C)C)C(=O)Nc1cccc(-c2ccc(-c3nc4cc(F)ccc4[nH]3)cc2)c1 (stereo unspecified) | 100 | 100 | 11 |
| O=C(/C=C/c1ccc(Cl)c(Cl)c1)NCCCCN1CCCN(C(=O)Nc2ccc(Cl)c(Cl)c2)CC1 | 96 | 1 | 22 |
| COc1ccc2ncc(F)c([C@@H](O)CN3CCC(NCc4cc5c(cn4)OCCO5)CC3)c2c1.Cl | 100 | 98 | 0 |
| C[C@H]1CN(Cc2cccc(-c3cc(CNC(=O)c4cccc(CN5CCN(C/C=C/c6ccccc6)CC5)c4)ccc3F)c2)CCN1.O=C(O)C(F)(F)F | 98 | 46 | 98 |

| Structure (SMILES) | Inhibition [1] [%] | Inhibition [2] [%] | Inhibition [3] [%] |
| --- | --- | --- | --- |
| COc1cccc(-c2cccc(-c3ccc(NC(=O)c4ccc([N+](=O)[O-])o4)cc3)n2)c1 | 97 | 94 | 98 |
| C[C@@H](C(=O)N1CCOCC1)N1CC[C@H](NS(=O)(=O)c2ccc3ccnc(N)c3c2)C1=O.O=CO | 84 | 61 | 0 |
| Cc1cccc2nc(-c3ccc(-c4cccc(NC(=O)COc5ccccc5C(N)=O)c4)s3)[nH]c12 | 99 | 19 | 80 |
| CCN(CCCN1CCCCC1)c1cc(C)nc(Nc2cc(Cl)ccc2C)n1.O=C(O)C(F)(F)F | 99 | 37 | 36 |
| c1csc(-c2ccc3c(c2)CC(NCc2c[nH]c4cnccc24)C3)c1 (stereo unspecified) | 100 | 34 | 9 |
| CC(C)(C)c1ccc(NC(=O)c2cccc(CN3CCCN(Cc4ccsc4)CC3)c2)cc1.O=C(O)C(F)(F)F | 96 | 3 | 33 |
| Cl.N=C(N)Nc1ccc(CCc2ccc(NC(=N)N)cc2)cc1 | 96 | 95 | 57 |
| COc1cc2nc(N3CCC(CNC(=O)c4ccc(C(C)=O)cc4)CC3)nc(N)c2cc1OC.O=C(O)C(F)(F)F | 96 | 15 | 10 |
| O=C(NC1CCCCC1)C(c1cccs1)N(CCc1ccccc1)C(=O)c1ccco1 (stereo unspecified) | 92 | 63 | 0 |
| Cn1cncc1C(=O)Nc1cccc(-c2cccc(-c3nc4ccccc4[nH]3)c2)c1 | 100 | 35 | 9 |
| O=C(/C=C/c1ccc(Cl)c(Cl)c1)NCCCCCN1CCCC(C(=O)Nc2ccc(F)c(Cl)c2)C1 (stereo unspecified) | 99 | 2 | 28 |
| Oc1ccc2[nH]c(-c3ccc(F)cc3F)nc2c1CN1CCC(O)(c2ccccc2)CC1 | 96 | 70 | 16 |
| COc1cc(NCC(O)CNc2cc(OC)c3ccccc3n2)nc2ccccc12 | 100 | 93 | 42 |
| COc1ccc2nccc(NC(=O)CNCc3ccc(-c4ccccc4)cc3)c2c1 | 100 | 35 | 11 |
| CC(=O)N(C)c1cccc(C(=O)Nc2ccc(-c3cccc(-c4nc5cccc(C)c5[nH]4)c3)cc2)c1 | 97 | 68 | 86 |
| Cc1ccc(NC(=O)c2ccc(Cl)c(Cl)c2)cc1-c1ccc(C(=O)Nc2ccncc2)cc1 | 99 | 79 | 39 |
| CN(C)c1ccc(CN2CCC(NC(=O)c3ccc(-c4ccc(N(C)C)cc4)s3)CC2)cc1.O=C(O)C(F)(F)F | 93 | 21 | 24 |
| CC(C)(C)c1ccc(CN2CCCCC(NC(=O)c3cc(-c4ccccc4Cl)cs3)C2)cc1.O=C(O)C(F)(F)F (stereo unspecified) | 100 | 98 | 3 |
| CC(C)NC(C)(C)CN(Cc1ccc(-c2ccc(C(F)(F)F)cc2)cc1)C(=O)Cn1c(CCc2cccc(F)c2F)nc(=O)c2ccccc21 | 94 | 68 | 44 |
